# Assay results as given in PubChem BioAssay (NCATS).
# Where “and” joins values, the source holds several entries; their conditions need not be identical. Equal entries are not always repeated. Records with an inconclusive call do not appear. Calls of active or inactive are those of the source. Unless noted, the call rests on the fitted dose curve.
# Assays:
# [1] = biological target: Bile acid receptor (Homo sapiens) (UniProt Q96RI1); assay: qHTS assay for small molecule agonists of farnesoid X receptor signaling (AID 588527); conditions: HEK293T FXR-UAS-bla, beta-lactamase ratio, 16 h; activation: stronger effect = higher value;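 further: series mostly up to about 77 µM; 0% = vehicle basal and 100% = reference agonist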
# How it was run: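 Read-out: beta-lactamase reporter fluorescence with CCF4 substrate in GeneBLAzer FXR-UAS-bla HEK293T cells, after 16 h compound exposure at 37 C. Response scaled between DMSO basal (0%) and chenodeoxycholic acid at 100 uM (100%).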
# [2] = biological target: Peroxisome proliferator-activated receptor delta (Homo sapiens) (UniProt Q03181); assay: qHTS assay for small molecule agonists of peroxisome proliferator-activated receptor delta signaling (AID 588534);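 further: 0% = DMSO basal wells and 100% = positive control agonist at 10 µM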
# How it was run: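 Agonist-mode beta-lactamase reporter readout (CCF4 dye, 2 h at RT) after 18 h at 37 °C exposure to a titration; Hill-equation fitting gave EC50 and maximal response.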
# [3] = biological target: Glucocorticoid receptor (Homo sapiens) (UniProt P04150); assay: qHTS assay for small molecule agonists of glucocorticoid receptor signaling (AID 588532; active means well fitted curve in the direction sought with a large enough effect in the signal ratio, with a control signal flat; the % refers to the signal ratio;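 further: 100% = dexamethasone at 0.1 µM and 0% = DMSO only wells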); conditions: HeLa MMTV-bla, beta-lactamase ratio, agonist, 18 h; activation: stronger effect = higher value, percent of dexamethasone control, DMSO zero
# How it was run: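 Stimulation of a glucocorticoid response element-driven beta-lactamase gene was measured in HeLa cells. Responses were scaled between DMSO basal and 0.1 uM dexamethasone, then fitted for half-maximal stimulation.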
# [4] = biological target: Thyroid hormone receptor beta (Homo sapiens) (UniProt P10828); assay: qHTS assay for small molecule agonists of thyroid hormone receptor beta signaling (AID 588545)
# How it was run: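 Cells (2500/well) were seeded, incubated 4 hrs at 37 C, dosed with a compound series, incubated 18 hrs, loaded with CCF4 dye for 2 hrs at RT, then read for fluorescence. Data were scaled between DMSO (0%) and 10 nM T3 (100%).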
# [5] = qHTS assay for small molecule antagonists of retinoid X receptor alpha signaling (AID 588546; active means well fitted inhibition curve with a large enough effect in the signal ratio, with a control signal flat, not every such curve was filed as active; the % refers to the signal ratio; further: potency means the concentration at half of the fitted maximal effect;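 on max response: cells stimulated with 9-cis-retinoic acid as agonist; on the % scale 0 is the no-effect control and ±100 the full control effect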); conditions: HEK293T RXRa-UAS-bla, beta-lactamase ratio, antagonist mode; measured here: W530 green channel, cytotoxicity proxy
# How it was run: (§1)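 Beta-lactamase reporter inhibition, read as CCF4 fluorescence ratio (ex 405, em 460/530 nm) after 2 h at RT. HEK293T UAS-bla cells, 2500/well, were stimulated with 9-cis-RA at 500 or 100 nM final alongside test compound for 18 h at 37 C.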
# [6] = biological target: Retinoic acid receptor RXR-alpha (Homo sapiens) (UniProt P19793); assay: as above; conditions: HEK293T RXRa-UAS-bla, beta-lactamase ratio, antagonist mode
# How it was run: as §1
# [7] = qHTS assay for small molecule agonists of the antioxidant response element (ARE) signaling pathway (AID 651741; active means well fitted activation curve with a large enough effect in the signal ratio; the % refers to the signal ratio; further: potency means the concentration at half of the fitted maximal effect)
# How it was run: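 Reporter: beta-lactamase under ARE, stably in HepG2. Exposure: 16 h, 37 C, compounds delivered in DMSO by pin tool after 5 h cell preincubation. Readout: FRET substrate fluorescence after 2 h at RT.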
# [8] = qHTS assay for environmental chemicals that activate the Aryl hydrocarbon Receptor (AhR) signaling pathway (AID 651777; active means well fitted curve in the direction sought with a large enough effect; an effect the other way counts as inactive or inconclusive; further: % of control where 0% means no effect; nearly all actives have a fitted effect of over 15% in size); conditions: 1A2-DRE human hepatoma cells, luciferase, 24 h; activation: stronger effect = higher value
# How it was run: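 Induction of CYP1A2 transcription through AhR is detected by luciferase in 1A2-DRE hepatoma cells. Compounds or DMSO act for 24 hr at 37 C before a 30 min One-Glo step at room temperature.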
# [9] = biological target: Peroxisome proliferator-activated receptor alpha (Homo sapiens) (UniProt Q07869); assay: qHTS assay for small molecule agonists of the peroxisome proliferator-activated receptor alpha (PPARalpha) signaling pathway (AID 651778; active means well fitted curve in the direction sought with a large enough effect; an effect the other way counts as inactive or inconclusive; further: % of control where 0% means no effect); conditions: PathHunter PPARalpha complementation, chemiluminescence, 6 h; max response: stronger effect = higher value
# How it was run: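 Cells plated at 2,000/well and held overnight at 37 C, 5% CO2, then compound added by pin tool for 6 hr; after PathHunter detection reagent and 60 min at room temperature, chemiluminescence from enzyme complementation was read.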
# [10] = qHTS assay for small molecule agonists of the antioxidant response element (ARE) signaling pathway measured by Nrf2-dependant transcriptional activity (AID 720636; active means well fitted curve in the direction sought with a large enough effect in the repeat runs; an effect the other way counts as inactive or inconclusive; further: potency means the concentration at half of the fitted maximal effect;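 on activation: HepG2 cells with an ARE-driven luciferase reporter; % of control where 0% means no effect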)
# How it was run: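 We exposed ARE-luc HepG2 cells, seeded in assay medium with 1% dialyzed FBS and allowed 6 hr to adhere, to test compounds overnight (16 hr, 37 C) before measuring luciferase with ONE-Glo.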
# [11] = qHTS assay for small molecule agonists of the antioxidant response element (ARE) signaling pathway measured by Nrf2-dependant transcriptional activity - cell viability counter screen (AID 720653; active means well fitted curve in the direction sought with a large enough effect in the repeat runs; an effect the other way counts as inactive or inconclusive; further: on the % scale 0 is the no-effect control and ±100 the full control effect); conditions: ARE-bla HepG2 viability, CellTiter-Glo ATP luminescence, 16 h; max response: stronger effect = lower value
# How it was run: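 ARE-bla HepG2 cells (2,000/well) rested 5 hrs at 37C/5% CO2, then exposed to compounds in DMSO for 16 hrs. Viability was read in the same wells as intracellular ATP by luminescence, 30 min at room temperature after reagent addition.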
# [12] = qHTS assay for cell viability of the p53RE-bla HCT-116 cell line (AID 743292; active means well fitted curve in the direction sought with a large enough effect; an effect the other way counts as inactive or inconclusive; further: on the % scale 0 is the no-effect control and ±100 the full control effect; nearly all actives have a fitted effect of over 55% in size)
# How it was run: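 In this qHTS counter-screen, metabolically competent p53RE-bla HCT-116 cells were counted via their ATP content. Compounds were applied for 16 h at 37 C and luciferase-coupled luminescence was measured.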
# [13] = qHTS assay for small molecule activators of the p53 signaling pathway (AID 651743; active means well fitted activation curve with a large enough effect in the signal ratio, not every such curve was filed as active; the % refers to the signal ratio; further: series mostly up to about 92 µM; % of control where 0% means no effect); conditions: HCT-116 p53RE-bla, beta-lactamase FRET ratio, 16 h; activation: stronger effect = higher value
# How it was run: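 Agonist-mode quantitative HTS in HCT-116 cells carrying a p53-response-element beta-lactamase reporter; 16 h compound treatment at 37 C, then FRET substrate loading for 2 h at room temperature and fluorescence read.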
# [14] = qHTS assay for cell viability of HEK293 cells (AID 743288; active means well fitted curve in the direction sought with a large enough effect; an effect the other way counts as inactive or inconclusive; further: on the % scale 0 is the no-effect control and ±100 the full control effect; nearly all actives have a fitted effect of over 50% in size); conditions: ATP luminescence (CellTiter-Glo), 18 h; max response: stronger effect = lower value
# How it was run: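 After 18 h compound exposure at 37 C, parental HEK293 cells (2,000/well) are lysed with CellTiter-Glo and luminescence is read following 30 min at room temperature.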
# [15] = biological target: Nuclear receptor subfamily 1 group I member 2 (Rattus norvegicus) (UniProt Q9R1A7); assay: qHTS assay for small molecule activators of the rat pregnane X receptor (rPXR) signaling pathway (AID 651751; call rule not given here; further: 0% is about no effect); conditions: rPXR reporter cells, luciferase (One-Glo), 24 h
# [16] = qHTS assay for small molecule activators of the human pregnane X receptor (PXR) signaling pathway (AID 720659; call rule not given here; further: 0% is about no effect)
# [17] = qHTS assay for small molecule activators of the nuclear factor-kappa B (NF-kB) signaling pathway (AID 651749; active means well fitted activation curve with a large enough effect in the signal ratio; the % refers to the signal ratio; further: series mostly up to about 77 µM; % of control where 0% means no effect); conditions: NF-kB-bla ME-180 cells, beta-lactamase FRET ratio, 16 h; activation: stronger effect = higher value
# How it was run: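 Human ME-180 cervical cells with an NF-kB-bla construct; compounds added via 23 nL pin transfer, DMSO as vehicle; incubation 16 hr. Reporter activity measured by FRET disruption.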
# Sequence of Peroxisome proliferator-activated receptor alpha (Homo sapiens) (Q07869 whole entry, looked up): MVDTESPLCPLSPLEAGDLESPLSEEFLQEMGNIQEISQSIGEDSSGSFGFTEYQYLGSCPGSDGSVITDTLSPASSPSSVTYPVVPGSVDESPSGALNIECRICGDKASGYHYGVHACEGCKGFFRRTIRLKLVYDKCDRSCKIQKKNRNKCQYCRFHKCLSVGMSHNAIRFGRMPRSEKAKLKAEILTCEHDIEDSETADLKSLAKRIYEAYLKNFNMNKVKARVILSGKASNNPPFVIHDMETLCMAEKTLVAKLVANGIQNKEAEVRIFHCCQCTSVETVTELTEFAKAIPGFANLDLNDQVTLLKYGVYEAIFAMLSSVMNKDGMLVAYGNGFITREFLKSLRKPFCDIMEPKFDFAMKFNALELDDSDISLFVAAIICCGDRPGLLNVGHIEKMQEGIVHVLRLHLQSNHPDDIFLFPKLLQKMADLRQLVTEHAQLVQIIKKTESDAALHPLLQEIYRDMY
# Sequence of Peroxisome proliferator-activated receptor delta (Homo sapiens) (Q03181 whole entry, looked up): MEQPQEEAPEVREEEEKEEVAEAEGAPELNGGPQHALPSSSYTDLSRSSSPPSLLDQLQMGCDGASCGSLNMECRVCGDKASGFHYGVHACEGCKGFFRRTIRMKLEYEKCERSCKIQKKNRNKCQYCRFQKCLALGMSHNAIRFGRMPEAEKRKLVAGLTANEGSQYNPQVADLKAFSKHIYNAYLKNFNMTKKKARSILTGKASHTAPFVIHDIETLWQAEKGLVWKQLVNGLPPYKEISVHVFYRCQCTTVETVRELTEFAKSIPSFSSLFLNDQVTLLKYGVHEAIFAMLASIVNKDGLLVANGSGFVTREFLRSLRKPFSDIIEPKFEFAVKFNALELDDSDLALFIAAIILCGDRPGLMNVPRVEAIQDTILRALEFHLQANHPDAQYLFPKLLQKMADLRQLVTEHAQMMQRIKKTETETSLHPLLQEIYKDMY
# Sequence of Glucocorticoid receptor (Homo sapiens) (P04150 whole entry, looked up): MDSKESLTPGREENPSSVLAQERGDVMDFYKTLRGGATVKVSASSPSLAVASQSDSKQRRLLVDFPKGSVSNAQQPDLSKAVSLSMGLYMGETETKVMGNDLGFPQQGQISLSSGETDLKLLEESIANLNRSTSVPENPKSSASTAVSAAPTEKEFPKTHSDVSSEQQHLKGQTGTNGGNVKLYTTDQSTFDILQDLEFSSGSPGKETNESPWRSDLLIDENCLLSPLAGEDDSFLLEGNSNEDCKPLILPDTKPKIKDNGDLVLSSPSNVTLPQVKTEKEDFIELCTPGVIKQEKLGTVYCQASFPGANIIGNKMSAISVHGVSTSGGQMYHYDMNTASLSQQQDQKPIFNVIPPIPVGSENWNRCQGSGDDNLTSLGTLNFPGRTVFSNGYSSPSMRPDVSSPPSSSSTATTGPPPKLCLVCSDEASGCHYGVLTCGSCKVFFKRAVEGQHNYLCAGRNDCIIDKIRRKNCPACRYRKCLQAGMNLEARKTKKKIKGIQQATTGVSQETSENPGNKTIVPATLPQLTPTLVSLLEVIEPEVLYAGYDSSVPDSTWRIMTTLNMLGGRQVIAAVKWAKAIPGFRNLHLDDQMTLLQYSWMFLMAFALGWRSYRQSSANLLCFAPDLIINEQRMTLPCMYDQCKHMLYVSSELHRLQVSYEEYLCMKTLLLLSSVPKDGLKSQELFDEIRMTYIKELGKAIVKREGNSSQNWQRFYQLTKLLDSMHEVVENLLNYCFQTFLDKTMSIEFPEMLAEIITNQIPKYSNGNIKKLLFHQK
# Sequence of Bile acid receptor (Homo sapiens) (Q96RI1 whole entry, looked up): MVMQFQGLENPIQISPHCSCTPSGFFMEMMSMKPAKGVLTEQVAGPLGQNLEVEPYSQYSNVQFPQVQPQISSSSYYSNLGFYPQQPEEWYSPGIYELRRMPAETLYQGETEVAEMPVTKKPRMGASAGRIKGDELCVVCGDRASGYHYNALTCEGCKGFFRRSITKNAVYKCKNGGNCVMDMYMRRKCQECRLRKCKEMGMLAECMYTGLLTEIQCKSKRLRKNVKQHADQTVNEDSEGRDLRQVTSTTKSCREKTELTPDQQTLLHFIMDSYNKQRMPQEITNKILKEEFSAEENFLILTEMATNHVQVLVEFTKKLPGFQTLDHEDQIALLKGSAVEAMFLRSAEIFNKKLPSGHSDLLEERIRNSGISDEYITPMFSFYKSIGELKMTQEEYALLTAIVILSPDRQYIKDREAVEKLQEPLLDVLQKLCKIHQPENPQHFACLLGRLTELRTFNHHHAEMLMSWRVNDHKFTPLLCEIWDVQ
# Sequence of Retinoic acid receptor RXR-alpha (Homo sapiens) (P19793 whole entry, looked up): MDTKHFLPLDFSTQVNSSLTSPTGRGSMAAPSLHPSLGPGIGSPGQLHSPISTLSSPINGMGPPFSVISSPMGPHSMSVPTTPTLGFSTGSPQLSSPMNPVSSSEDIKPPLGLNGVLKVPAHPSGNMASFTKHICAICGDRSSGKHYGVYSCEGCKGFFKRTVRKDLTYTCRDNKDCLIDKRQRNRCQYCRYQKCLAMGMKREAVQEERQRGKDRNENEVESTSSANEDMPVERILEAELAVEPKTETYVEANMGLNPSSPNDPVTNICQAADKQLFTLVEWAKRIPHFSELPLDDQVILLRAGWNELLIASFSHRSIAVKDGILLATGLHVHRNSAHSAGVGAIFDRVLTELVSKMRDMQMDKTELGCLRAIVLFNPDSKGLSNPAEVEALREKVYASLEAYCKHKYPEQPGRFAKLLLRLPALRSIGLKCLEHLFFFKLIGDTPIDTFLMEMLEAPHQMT
# Sequence of Nuclear receptor subfamily 1 group I member 2 (Rattus norvegicus) (Q9R1A7 whole entry, looked up): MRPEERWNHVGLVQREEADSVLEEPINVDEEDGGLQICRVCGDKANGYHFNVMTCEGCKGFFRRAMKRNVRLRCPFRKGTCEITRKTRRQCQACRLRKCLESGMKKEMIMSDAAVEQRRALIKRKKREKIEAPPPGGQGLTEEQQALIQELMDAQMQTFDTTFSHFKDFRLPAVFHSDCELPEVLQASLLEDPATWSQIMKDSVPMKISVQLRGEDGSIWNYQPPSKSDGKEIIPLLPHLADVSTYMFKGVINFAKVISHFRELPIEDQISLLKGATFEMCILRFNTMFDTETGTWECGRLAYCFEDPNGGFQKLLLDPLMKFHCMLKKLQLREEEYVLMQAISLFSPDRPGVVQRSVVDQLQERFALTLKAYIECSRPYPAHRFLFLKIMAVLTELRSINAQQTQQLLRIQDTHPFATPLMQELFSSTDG
# Sequence of Thyroid hormone receptor beta (Homo sapiens) (P10828 whole entry, looked up): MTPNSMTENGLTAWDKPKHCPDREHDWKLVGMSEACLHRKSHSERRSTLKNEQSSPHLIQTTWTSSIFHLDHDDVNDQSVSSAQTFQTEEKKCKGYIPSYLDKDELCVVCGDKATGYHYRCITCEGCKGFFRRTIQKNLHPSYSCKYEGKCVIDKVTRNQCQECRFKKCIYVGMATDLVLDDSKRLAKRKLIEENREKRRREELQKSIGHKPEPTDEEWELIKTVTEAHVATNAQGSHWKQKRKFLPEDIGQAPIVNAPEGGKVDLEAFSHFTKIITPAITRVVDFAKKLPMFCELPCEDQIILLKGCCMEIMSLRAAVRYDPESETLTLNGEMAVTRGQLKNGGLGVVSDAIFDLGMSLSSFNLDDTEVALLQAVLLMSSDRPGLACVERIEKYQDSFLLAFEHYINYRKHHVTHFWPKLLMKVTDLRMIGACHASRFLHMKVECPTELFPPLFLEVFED
smiles,measurement,setting,value
N#CCc1ccccc1[N+](=O)[O-],activation,[1],-1.36% (inactive)
same,outcome,[2],inactive
CCCCCC/C(C=O)=C\c1ccccc1,activation,[1],-2.14% (inactive)
same,outcome,[2],inactive
O=C(O)c1ccccc1Cl,activation,[1],1.39% (inactive)
same,outcome,[2],inactive
Fc1ccc(Oc2ccnc3cc(Cl)cc(Cl)c23)cc1,activation,[1],-3.06% (inactive)
same,activation,[3],-6.4% (inactive)
same,Potency,[4],inactive
same,max response,[5],20.3%
same,Potency,[6],39.8 µM (active)
same,Potency,[7],21.7 µM (active)
same,activation,[8],15% (inactive)
same,max response,[9],3.62% (inactive)
same,Potency,[10],34.4 µM (active)
same,max response,[11],-31.6% (inactive)
same,Potency,[12],inactive
CC1COC(Cn2cncn2)(c2ccc(Oc3ccc(Cl)cc3)cc2Cl)O1 (stereo not given),activation,[1],3.21% (inactive)
same,activation,[3],-11.8% (inactive)
same,max response,[5],9.03%
same,Potency,[6],39.8 µM (active)
same,Potency,[7],15.4 µM (active)
same,activation,[13],12.1% (inactive)
same,activation,[8],14.3% (inactive)
same,max response,[9],6.01% (inactive)
same,Potency,[10],inactive
same,max response,[14],-29.8% (inactive)
same,Potency,[12],inactive
same,max response,[15],-12.8% (inactive)
same,outcome,[16],inactive
Cc1ccccc1Br,activation,[1],-2.02% (inactive)
same,outcome,[2],inactive
CCC(C)OC(=O)N1CCCCC1CCO (stereo not given),activation,[1],1.43% (inactive)
same,outcome,[2],inactive
Cc1cccc([N+](=O)[O-])c1C(=O)O,activation,[1],-1.22% (inactive)
same,outcome,[2],inactive
C[C@]12CCC(=O)C=C1CC[C@@H]1[C@@H]2[C@@H](O)C[C@]2(C=O)[C@@H](C(=O)CO)CC[C@@H]12,activation,[1],1.4% (inactive)
same,outcome,[2],inactive
CCCCC(CC)CNCC(CC)CCCC (stereo not given),activation,[1],-2.36% (inactive)
same,outcome,[2],inactive
CCCCCCCCCCCCO,activation,[1],-2.63% (inactive)
same,outcome,[2],inactive
COC(=O)C1CCC(C(=O)OC)CC1 (stereo not given),activation,[1],-4.06% (inactive)
same,outcome,[2],inactive
CC(C)(C)c1ccc(CSc2cnn(C(C)(C)C)c(=O)c2Cl)cc1,activation,[1],6.79% (inactive)
same,activation,[3],-0.474% (inactive)
same,Potency,[7],0.0969 µM (active)
same,activation,[8],-3.11% (inactive)
same,max response,[9],-6% (inactive)
same,Potency,[10],inactive
same,Potency,[12],inactive
same,outcome,[16],inactive
Cc1c(N)cccc1Cl,activation,[1],-0.769% (inactive)
same,outcome,[2],inactive
Cc1ccc(CO)cc1,activation,[1],-3.46% (inactive)
same,outcome,[2],inactive
CCCCC/C=C\C/C=C\CCCCCCCC(=O)O,activation,[1],-2.08% (inactive) and -1.01% (inactive)
same,outcome,[2],inactive
CO/N=C(/C1=NOCCO1)c1ccccc1Oc1ncnc(Oc2ccccc2Cl)c1F,activation,[1],7.75% (inactive)
same,activation,[3],-11.9% (inactive)
same,activation,[17],4.67% (inactive)
same,max response,[9],18.3% (inactive)
same,Potency,[10],inactive
same,max response,[11],16.2% (inactive)
same,max response,[14],6.13% (inactive)
same,outcome,[16],inactive
C=Cc1ccc(P(c2ccccc2)c2ccccc2)cc1,activation,[1],-1.25% (inactive)
same,outcome,[2],inactive
Cl[Si](Cl)(Cl)c1ccccc1,activation,[1],0.575% (inactive)
same,outcome,[2],inactive
